This note sets out measurements from ChEMBL document CHEMBL4513146, “CO-ADD screening of Karazin Kharkiv National University (Ukraine) compounds”.

Results with a measured potency or affinity are listed apart.

The test system of experiment [1] is Staphylococcus aureus. Conditions: Concentration 32 ug.mL-1;; ASSAY_TEST Inhibition of Bacterial Growth; detection method Absorption (OD600); MEDIA CAMHB; plate type 384well; NBS; CORNING #3640; time 18 hr.
Experiment [2] relates to Escherichia coli. Conditions: Concentration 32 ug.mL-1;; ASSAY_TEST Inhibition of Bacterial Growth; detection method Absorption (OD600); MEDIA CAMHB; plate type 384well; NBS; CORNING #3640; time 18 hr.

Consider `Cc1cccc(C)c1NC(=O)Cn1nc2c(Sc3ccccc3)nccn2c1=O`, for which the Inhibition in experiment [1] was -0.19%; in experiment [2], -13.17%.
For `COC(=O)c1cccc(NC(=O)Cn2nc3c(N4CCC(C)CC4)nccn3c2=O)c1` the same measures were -12.03% and -9.95%.
For `O=C(CSc1nnc2c3cc(-c4ccc(F)cc4)nn3ccn12)NCc1ccccc1Cl` the same measures were 1.62% and -6.39%.
In the case of `CCC(C)NC(=O)Cn1nc2n(Cc3ccco3)c(=O)c3sccc3n2c1=O` (configuration not stated), the results for the Inhibition in experiment [1] and in experiment [2] were 7.96% and 2.21%, respectively.
On the same counts, the results for `COc1ccc(C)cc1NC(=O)Cn1nc2ccc(SCc3ccc(Cl)cc3)nn2c1=O` are 8.35% and -14.85%.
For `Cc1ccc(C)c(CSc2nnc3c(=O)n(-c4ccc(F)c(F)c4)ccn23)c1` the same measures were 21.94% and -0.2%.
For `COc1cccc(Oc2nccn3c(=O)n(CC(=O)Nc4ccc5c(c4)OCCO5)nc23)c1` the same measures were 9.52% and -8.9%.
`COc1ccccc1-n1ccn2c(SCC(=O)Nc3ccc(C)c(F)c3)nnc2c1=O`: the results for the Inhibition in experiment [1] and in experiment [2] were 12% and -1.35%, respectively.
On the same counts, the results for `Cc1cc(C)c(NC(=O)Cn2nc3c(SCc4ccc(Cl)cc4)nccn3c2=O)c(C)c1` are 3.14% and 0.78%.
For the compound `COC(=O)c1ccccc1NC(=O)Cn1nc2c(Oc3cccc(OC)c3)nccn2c1=O`, the Inhibition in experiment [1] is recorded as -4.11%; in experiment [2], -21.29%.
On to `Cc1cc(C)c(NC(=O)Cn2nc3ccc(-c4ccc(C)c(C)c4)nn3c2=O)c(C)c1`, for which the values for the Inhibition in experiment [1] and in experiment [2] were -8.09% and -15.6%, respectively.
For `Cc1cc(C)c(NC(=O)Cn2c(=O)c3nnc(C(C)C)n3c3ccccc32)c(C)c1` the same measures were 15.71% and 3.04%.
For `CCCCOc1ccc(-c2cc3c4nnc(SCC(=O)Nc5cccc(C#N)c5)n4ccn3n2)cc1` the same measures were -7.95% and -7.05%.
Take `O=c1c2nnc(-c3ccc([N+](=O)[O-])cc3)n2ccn1-c1ccc(F)c(F)c1`: the Inhibition is -6.17% in experiment [1] and -1.2% in experiment [2].
On the same counts, the results for `CCOc1ccc(-n2ccn3c(SC(C)C(=O)Nc4ccc(OC)cc4)nnc3c2=O)cc1` (configuration not stated) are 5.98% and -5.92%.
For `O=C(Cn1nc2c(SC3CCCCC3)nccn2c1=O)Nc1cccc(Br)c1` the same measures were -4.73% and -7.3%.
For `COc1cccc(N(Cc2ccc(F)cc2)S(=O)(=O)c2ccc3nncn3c2)c1`, the Inhibition in experiment [1] was -0.47%; in experiment [2] it was -9.93%.
On the same counts, the results for `COc1ccc(-c2cc3c4nnc(SCC(=O)NCc5ccccc5Cl)n4ccn3n2)cc1` are -4.22% and -7.58%.
For `CC(C)CCn1c(=O)c2ccc(C(=O)NC3CCCCC3)cc2n2c(=O)n(CC#N)nc12` the same measures were 5.76% and -7.09%.
Take `O=C(Cn1nc2c(Sc3ccccc3)nccn2c1=O)Nc1cccc(Cl)c1F`: the Inhibition in experiment [1] was 9.57%; in experiment [2], -0.62%.
On the same counts, the results for `CC(C)NC(=O)CSc1nnc2c(=O)n(Cc3ccc(F)cc3)ccn12` are -0.55% and -7.51%.
For `COc1ccc(NC(=O)c2ccc3nn(CC(=O)Nc4ccc(C)c(F)c4)c(=O)n3c2)cc1` the same measures were 8.14% and -7.69%.
For `Cc1ccc(C)c(CN(c2cccc(Cl)c2)S(=O)(=O)c2cccn3c(C)nnc23)c1`, the results for the Inhibition in experiment [1] and in experiment [2] were 11.55% and -2.76%, respectively.
As for `Cc1ccc(CN(c2ccc(F)cc2)S(=O)(=O)c2ccc3nnc(C)n3c2)cc1`, the Inhibition in experiment [1] is listed as -8.78%; in experiment [2], -18.59%.
Turning to `COc1cccc(-n2ccn3c(SCC(=O)c4ccc(C)cc4)nnc3c2=O)c1`, the Inhibition in experiment [1] is 8.57%; in experiment [2] it was -9.45%.
With `CCOc1ccc(NC(=O)Cn2nc3c4c5c(sc4ncn3c2=O)CCCC5)cc1`, the Inhibition in experiment [1] is reported as -17.71%; in experiment [2], 0.82%.
For `CCc1nnc2c(S(=O)(=O)N(Cc3ccc(C)cc3)c3ccc(C(C)C)cc3)cccn12` the same measures were 16.04% and -0.02%.
As for `Cc1cc2nn(CC(=O)Nc3ccc(F)cc3F)c(=O)n2c(Nc2ccc(C)c(F)c2)n1`, the results for the Inhibition in experiment [1] and in experiment [2] were 8.31% and -0.48%, respectively.
Take `Cc1cc(C)cc(NC(=O)Cn2nc3ccc(SCc4ccc(Cl)cc4)nn3c2=O)c1`: the values for the Inhibition in experiment [1] and in experiment [2] were -7.67% and -11.38%, respectively.
For `CC(C)c1ccc(N(Cc2cc(F)cc(F)c2)S(=O)(=O)c2cccn3cnnc23)cc1` the same measures were 8.68% and -1.47%.
For `COc1ccccc1NC(=O)Cn1nc2n(CCCOC(C)C)c(=O)c3ccccc3n2c1=O` the same measures were 11.96% and 2.24%.
For `O=C(CSc1nnc2c(=O)n(-c3ccccc3)ccn12)Nc1ccc(Br)cc1F` the same measures were 2.85% and -9.92%.
Regarding `CCOc1ccc(-n2ccn3c(SCC(=O)Nc4ccc(F)cc4F)nnc3c2=O)cc1`, the Inhibition in experiment [1] came to 5.96%; in experiment [2] it was 2.93%.
For `COc1ccccc1-n1ccn2c(SCc3ccccc3Cl)nnc2c1=O` the same measures were 15.04% and -4.4%.
On the same counts, the results for `Cc1ccc(NC(=O)CSc2nnc3c(=O)n(-c4ccc(C)c(C)c4)ccn23)c(Cl)c1` are 11.19% and -1.65%.
For the compound `COc1cccc(NC(=O)Cn2nc3c4c5c(sc4ncn3c2=O)CCCC5)c1`, the values for the Inhibition in experiment [1] and in experiment [2] were 2.27% and -1.99%, respectively.

The Inhibition is the relative decrease from the control value, in per cent.
